Most compounds without a hit are left out; they make up all but 7.3% or so of the library.
FLuc counter: counter-screen for miR-21 project: firefly luciferase inhibitors or activators. Potency, µM (highest dose often 57.5 µM), usual class: inhibitors. purified FLuc, Km substrates, luminescence inhibition. P08659. 360,000 compounds, 6.9% hits; note: nearly all actives have a fitted effect of over 55% in size
Target sequence (P08659 whole entry, looked up): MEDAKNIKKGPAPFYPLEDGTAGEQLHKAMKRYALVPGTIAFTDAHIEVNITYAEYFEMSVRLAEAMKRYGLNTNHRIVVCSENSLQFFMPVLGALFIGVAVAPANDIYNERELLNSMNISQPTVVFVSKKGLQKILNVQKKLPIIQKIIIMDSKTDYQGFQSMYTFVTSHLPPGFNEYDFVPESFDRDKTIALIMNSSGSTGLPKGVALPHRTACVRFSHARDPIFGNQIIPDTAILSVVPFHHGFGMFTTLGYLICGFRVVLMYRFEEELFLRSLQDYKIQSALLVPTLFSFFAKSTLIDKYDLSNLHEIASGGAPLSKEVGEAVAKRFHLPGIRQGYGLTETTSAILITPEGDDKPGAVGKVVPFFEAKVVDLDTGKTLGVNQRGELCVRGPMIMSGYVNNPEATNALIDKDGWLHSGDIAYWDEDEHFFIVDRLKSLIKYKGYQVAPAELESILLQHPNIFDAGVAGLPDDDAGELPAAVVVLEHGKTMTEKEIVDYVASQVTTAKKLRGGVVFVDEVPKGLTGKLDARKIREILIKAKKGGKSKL
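Purified P. pyralis luciferase (10nM final) with 10uM D-luciferin and 10uM ATP (Km levels) in 50mM Tris acetate pH 7.5, 10mM Mg acetate, 0.01% Tween-20, 0.05% BSA; qHTS 6-point titration, ~60 µM downward; luminescence read.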
NPC1 promoter act: activates the NPC1 promoter; Potency, µM (highest dose often 9.22 µM), usual class: activators; 320,000 compounds, 2.4% hits; Huh7 NPC1 promoter luciferase reporter, 24 h; AID 485313; note: nearly all actives have a fitted effect of over 60% in size
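Stable NPC1-promoter luciferase Huh7 line; cpd (DMSO) 24 h, 37 °C, 5% CO2; Amplite luciferase reagent 10 min RT; luminescence readout. qHTS format.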
Rab9 promoter act: activates the Rab9 promoter | Huh7 Rab9 promoter-luciferase reporter, luminescence, 24 h | Potency, µM (highest dose often 9.22 µM), actives largely listed as activators | 320,000 compounds, 2.8% hits; note: nearly all actives have a fitted effect of over 60% in size
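Cell-based reporter: Huh7 stable for Rab9 promoter-driven luciferase, plated in reduced-serum medium with 10% FBS at 1500 cells/well, compound-treated 24 h at 37 °C, luminescence read after 10 min reagent.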
SMN2 splice enh: SMN2 splice variant enhancement. HEK293 SMN2-luciferase splicing reporter, luminescence, 30-36 h. Potency, µM (highest dose often 46.1 µM), hits mostly activators. 210,000 compounds, 2.8% hits. AID 1458; note: nearly all actives have a fitted effect of over 55% in size
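qHTS luciferase splicing reporter: luminescence rises when SMN2 exon 7 is included in transfected HEK293 cells. Compound exposure lasted 30-36 h at 37C, with 4.5 mM final sodium butyrate as control, followed by a ONE-Glo read.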
KinaseGlo FLuc: counter-screen: inhibitors of Kinase-Glo firefly luciferase; Kinase-Glo luciferase, ATP luminescence, 8 min; Potency, µM (doses to about 38.3 µM), usual class: inhibitors; AID 1379; 200,000 compounds, 0.28% hits; Q27757; note: nearly all actives have a fitted effect of over 60% in size
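Kinase-Glo luciferase light output from ATP and luciferin was measured with 10 uM ATP, within the enzyme's linear range. Buffer: 50 mM imidazole pH 7.2, 50 mM KCl, 7 mM MgCl2, 0.01% Tween 20, 0.05% BSA; luminescence read after 8 min at ambient temperature.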
Hits are given with their value; 0 = inactive; ? = inconclusive; - = no result given; [ ] = dose if it differs, or a comment. Calls come from the whole dose curve; as a rule, active = well fitted curve in the direction sought with a large enough effect; inconclusive = small, poorly fitted or top-dose-only effect, or another doubt; inactive = no such curve, though single readings can be large; an effect the other way counts as inactive or inconclusive.

SMILES	FLuc counter	NPC1 promoter act	Rab9 promoter act	SMN2 splice enh	KinaseGlo FLuc
CCOC(=O)c1c(C)[nH]c(C(=O)OCc2ccccc2F)c1C	2.69µM	1.58µM	1.58µM	-	-
COC(=O)C1=C(C)[C@H](O)[C@@H](C)[C@](C)(c2cc(OC)c(C)c(OC)c2COc2ccccc2)O1	-	-	-	0	0
C/C=C(\C)C(=O)N1CC2(CC(c3cccc(NC(=O)COc4ccc(Cl)cc4)c3)=NO2)C[C@@H]1C(N)=O (stereo partly drawn)	15.1µM	0	0	-	-
O=C(Nc1nnc(S(=O)(=O)N2CCc3ccccc32)s1)c1cccc(Cl)c1	0	-	-	-	-
COC(=O)COc1ccc2cc(-c3ccc(OC)cc3)c(=O)oc2c1	?	0	0	-	-
Cc1nc(S/C(=C/c2ccc(-c3cc(Cl)ccc3C)o2)C(=O)O)n[nH]1	27µM	0	0	-	-
Clc1ccc(/C=N/c2c(-c3ccco3)nc3ccccn23)cc1	15µM	0	?	0	?
Brc1ccc(-c2ncc(-c3ccccc3)cn2)cc1	0.43µM	0.5µM	0.71µM	7.9µM	0
CCc1ccc(N=C2NC(=O)CC(C(=O)Nc3ccc(OC)cc3)S2)cc1 (stereo not drawn)	0	-	-	0	-
O=C(Cc1ccccc1)NNC(=O)Nc1ccc(Cl)c(Cl)c1	0	0	0	0	0
Cn1nccc1C(=O)OCC(=O)Nc1nc(-c2ccccc2)cs1	?	0	0	0	0
COc1cccc(-c2nn3c(-c4cccc(C)c4)nnc3s2)c1	19µM	0	0	0	0
COc1cccc(-c2ccc(-c3noc(-c4ccccc4Br)n3)c(OC)n2)c1	?	-	-	0	-
CCCCSc1nc(-c2ccc(OC)cc2)ccc1C#N	0	-	-	0	-
O=C(C=C1SCCS1)/C=C/c1ccco1	1.3µM	0.71µM	2.5µM	13µM	0
CC(C)/C=N/Nc1nc(-c2ccc(Br)cc2)cs1	7.6µM	?	?	0	0
O=[N+]([O-])c1ccc(O)c(/C=N/n2cnc3ccccc32)c1	27µM	0	0	0	0
O=[N+]([O-])c1cccnc1NCCc1ccccc1	11µM	?	3.2µM	-	-
O=C(Nc1cc(NC(=O)c2ccccc2F)ccc1Cl)c1ccccc1	15µM	0	0	-	-
Cc1ccc2c(NC(=O)c3ccc(Br)o3)cccc2n1	0	0	0	-	-
Cc1nc2ccc(NC(=O)CCS(=O)(=O)c3ccccc3)cc2s1	?	0	0	15.8µM	0
CCOc1ccc(/C=N/NC(=O)c2ccc(Cn3cc(Br)cn3)o2)cc1	6.7µM	0	0	0	0
CC(C)NC(=O)c1onc(CSc2nc3ccccc3[nH]2)c1C(=O)NC(C)C	0	0	0	-	-
COc1cccc(C(=O)N2CCN(CCc3ccncc3)CC2)c1	0	-	-	-	-
CCOc1ccc(-c2cn3c(n2)sc2cc(C(=O)NCCCc4ccccc4)ccc23)cc1	0	-	-	-	-
SMILES	FLuc counter	NPC1 promoter act	Rab9 promoter act	SMN2 splice enh	KinaseGlo FLuc
Cc1nc2ccc(Oc3ccccc3)cc2s1	17µM	0	0	-	-
COCCn1c(C)cc(C(=O)CSc2cc(C)c3ccccc3n2)c1C	13µM	0	0	0	0
Cc1cccc2c(=O)cc(CSc3ccccc3NC(=O)c3cccc(Cl)c3)[nH]c12	0	-	-	-	-
O=C(O)c1cc(N/N=C/c2ccc(N3CCOCC3)s2)ccc1Cl	7.6µM	?	3.2µM	?	0
O=C(Cc1ccccc1F)Nc1ccc2c(c1)CCC2	7.6µM	2µM	3.2µM	-	-
COc1cc(/C=C/c2ccc3c(Br)cc(Br)c(O)c3n2)ccc1O	0	0	0	-	-
CCOc1ccc(/C=N/NS(=O)(=O)c2ccc(C)cc2)cc1OC	0	0	0	-	-
COc1ccc(-c2nc3nc(C)c(Cc4ccccc4)c(=O)n3[nH]2)cc1	9.5µM	0	0	?	0
COc1ccc(NS(=O)(=O)c2cc(OCC(N)=O)c(C)cc2Cl)cc1	0	0	0	0	0
CC(=O)Nc1ccc(NC(=O)c2cnn(-c3ccccc3)c2C2CCN(C(=O)OC(C)(C)C)CC2)cc1	0	-	-	0	-
Cc1cc(S(=O)(=O)Nc2ccc3oc4c(c3c2)CCCC4)ccc1Cl	?	-	-	0	-
COc1ccc(C2NN=C(c3ccc(C)cc3)S2)cc1OC (stereo not drawn)	2.4µM	2.2µM	1.4µM	11µM	0
CCS(=O)(=O)c1ncc(N(Cc2ccccc2)Cc2ccco2)c(C(=O)Nc2ccc(C)c(C)c2)n1	0	-	-	-	-
COc1ccc(Br)cc1CNC(=O)c1nn(-c2ccc(C)cc2)c(=O)c2c1c1ccccc1n2C	0	-	-	0	-
CC(C)(C)c1ccc(OCc2ccc(C(=O)N/N=C/c3ccc([N+](=O)[O-])cc3)o2)cc1	?	1.6µM	?	0	0
